Results from the supplement of paper PMC13380429.

System: Vero E6 infected with SARS-CoV-2
Experiment: SARS-CoV-2 infection rate relative to infected DMSO; higher = more infection, active = 60 or less
Details: 24 h

Row | SMILES | SARS-CoV-2 infection rate
1 | COc1ccc2cc(-c3cc(-c4cc(Cl)cc(Cl)c4)nn3[C@@H](C)c3ccc(C(=O)NCCC(=O)O)cc3)ccc2c1 (10 µM) | 106% (inactive)
2 | COc1ccc(-c2ccc(=N)n(CCCC(=O)O)n2)cc1 [gabazine] (10 µM) | 103% (inactive)
3 | CCCC[C@H](NC(C)=O)C(=O)N[C@H]1CC(=O)NCCCC[C@@H](C(=O)O)NC(=O)[C@H](Cc2c[nH]c3ccccc23)NC(=O)[C@H](CCCNC(=N)N)NC(=O)[C@@H](Cc2ccccc2)NC(=O)[C@H](Cc2c[nH]cn2)NC1=O [bremelanotide] (10 µM) | 96.5% (inactive)
4 | CCN1C[C@]2(OC(=O)c3ccccc3NC(C)=O)CC[C@H](OC)[C@@]34[C@@H]2C[C@@H]([C@@H]13)[C@@]1(O)C[C@H](OC)[C@H]2C[C@@H]4[C@]1(O)[C@H]2OC [lappaconite] (10 µM) | 118% (inactive)
5 | CCCCOc1ccc(C(=O)Nc2ccc(F)cc2F)cc1 (10 µM) | 106% (inactive)
6 | CC[C@H]1OC(=O)[C@H](C)[C@@H](O[C@H]2C[C@@](C)(OC)[C@@H](O)[C@H](C)O2)[C@H](C)[C@@H](O[C@@H]2O[C@H](C)C[C@H](N(C)C)[C@H]2O)[C@](C)(O)C[C@@H](C)C(=O)[C@H](C)[C@@H](O)[C@]1(C)O [erythromycin] (10 µM) | 102% (inactive)
7 | CS(=O)(=O)N1CCc2c(-c3cnc(N)nc3)nc(N3CCOCC3)nc21 (0.833333 µM) | 110% (inactive)
8 | O=C1NC(=O)c2c1c1c3ccccc3n3c1c1c2c2ccccc2n1C1CCC3O1 (10 µM) | 108% (inactive)
9 | O=c1[nH]c2ccccc2n1CCCN1CCC(n2c(=O)[nH]c3cc(Cl)ccc32)CC1 [domperidone] (10 µM) | 110% (inactive)
10 | O=C(O)COc1ccc(OCCNC[C@H](O)COc2ccccc2)cc1 (10 µM) | 104% (inactive)
11 | CO[C@H]1[C@H](O)[C@@H](O)[C@@H](O)[C@H](O)[C@@H]1O [pinitol] (10 µM) | 114% (inactive)
12 | COc1ccc(S(=O)(=O)N(C(C)=O)c2ccccc2/C=C/c2cc[n+]([O-])cc2)cc1 (10 µM) | 93.5% (inactive)
13 | CS(=O)(=O)Nc1c(O)ccc2c1CCC[C@H]2C1=NCCN1 (10 µM) | 110% (inactive)
14 | COc1ccc2[nH]c(I)c(CCNC(C)=O)c2c1 [2-iodomelatonin] (10 µM) | 88% (inactive)
15 | O=C1CS[C@@H](c2ccccc2Cl)c2cc(Cl)ccc2N1 (racemic) (10 µM) | 89% (inactive)
16 | CC(C)C[C@H](NC(=O)[C@@H](COC(C)(C)C)NC(=O)[C@H](Cc1ccc(O)cc1)NC(=O)[C@H](CO)NC(=O)[C@H](Cc1c[nH]c2ccccc12)NC(=O)[C@H](Cc1cnc[nH]1)NC(=O)[C@@H]1CCC(=O)N1)C(=O)N[C@@H](CCCNC(=N)N)C(=O)N1CCC[C@H]1C(=O)NNC(N)=O [goserelin-acetate] (10 µM) | 109% (inactive)
17 | OC[C@@H](O)[C@@H](O)[C@@H](O)CO [ribitol] (10 µM) | 105% (inactive)
18 | CCC(C)(C)C(=O)O[C@H]1C[C@@H](C)C=C2C=C[C@H](C)[C@H](CC[C@@H]3C[C@@H](O)CC(=O)O3)[C@H]21 [simvastatin] (0.833333 µM) | 26.5% (active)
19 | Cc1ccc(NC(=O)c2ccc(CN3CCN(C)CC3)cc2)cc1Nc1nc(-c2cccnc2)cs1 [masitinib] (10 µM) | 43% (active)
20 | O=c1ccn([C@@H]2O[C@H](COP(=O)(O)OP(=O)(O)OP(=O)(O)O)[C@@H](O)[C@H]2O)c(=O)[nH]1 (10 µM) | 97% (inactive)
21 | CSc1nc2ccc3nc(NC(=O)C(c4ccccc4)c4ccccc4)sc3c2s1 (10 µM) | 94.5% (inactive)
22 | NS(=O)(=O)OC[C@@H]1C[C@@H](n2ccc3c(N[C@H]4CCc5ccccc54)ncnc32)C[C@@H]1O [pevonedistat] (0.833333 µM) | 110% (inactive)
23 | O=C(NO)c1ccc(O)c(O)c1 [didox] (10 µM) | 96% (inactive)
24 | CCCCC/C=C\C/C=C\C/C=C\C/C=C\CCCC(=O)Nc1ccc(O)cc1 (10 µM) | 106% (inactive)
25 | NCCNc1ccc(NCCN)c2c1C(=O)c1ccncc1C2=O [pixantrone] (10 µM) | 71% (inactive)
26 | CCOc1ccccc1OCC1CNCCO1 (stereo unspecified) [viloxazine] (10 µM) | 112% (inactive)
